± gives the standard deviation of the averaged measurements.
What was measured:
[1] = tested on: DLD1; experiment: cell viability (CellTiter-Glo) relative to plate median (fraction of plate median); higher = more viable cells; details: 5 µM; treatment time 24 h; reporter: 7TFP
Procedure, shortened: (§1)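 Colorectal cancer lines with stably integrated lentiviral TCF/Wnt firefly luciferase reporters received library compounds at a final 5 µM, 24 h after seeding into 384-well plates, for a 24 h exposure. Reported figures are plate-median-normalised firefly luciferase or CellTiterGlo luminescence per well. They average two independent replicates.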

[2] = tested on: HCT116; experiment: as above; details: 5 µM; treatment time 24 h; reporter: TCF4/Wnt
Procedure, shortened: as §1

[3] = tested on: SW480; experiment: as above; details: 5 µM; treatment time 24 h; reporter: 7TFP
Procedure, shortened: as §1

[4] = tested on: DLD1; experiment: TCF/Wnt firefly luciferase reporter signal relative to plate median (fraction of plate median); higher = higher Wnt reporter signal; details: 5 µM; treatment time 24 h; reporter: 7TFP
Procedure, shortened: as §1

[5] = tested on: SW480; experiment: as above; details: 5 µM; treatment time 24 h; reporter: 7TFP
Procedure, shortened: as §1

Compound | cell viability [1] | cell viability [2] | cell viability [3] | TCF/Wnt firefly luciferase reporter signal [4] | TCF/Wnt firefly luciferase reporter signal [5]
CNCCCC12CCC(c3ccccc31)c1ccccc12 | 1.07 ± 0.085 | 1.085 ± 0.0071 | 1.07 ± 0.071 | 1.04 ± 0.035 | 1.1 ± 0.042
CCC[C@@H]1C[C@@H](C(=O)N[C@@H]([C@H]2O[C@H](SC)[C@H](O)[C@@H](O)[C@H]2O)[C@@H](C)O)N(C)C1 | 1.05 ± 0.12 | 1.03 ± 0.021 | 1.035 ± 0.0071 | 0.934 ± 0.015 | 1.04 ± 0.083
CN(C)c1ccc(O)c2c1C[C@H]1C[C@H]3[C@H](N(C)C)C(O)=C(C(N)=O)C(=O)[C@@]3(O)C(O)=C1C2=O | 0.991 ± 0.0099 | 1.03 ± 0.09 | 0.943 ± 0.048 | 1.05 ± 0.042 | 1.08 ± 0.085
CCC(C)C(N)=O (stereo not given) [2-Methylbutyramide] | 1.06 ± 0.028 | 1.05 ± 0.021 | 1.01 ± 0.018 | 1.16 ± 0.071 | 1.045 ± 0.0071
CCOC(=O)C1=C(COCCN)NC(C)=C(C(=O)OC)C1c1ccccc1Cl (stereo not given) | 0.998 ± 0.031 | 1.01 ± 0.097 | 1.03 ± 0.083 | 1.02 ± 0.11 | 1.04 ± 0.042
COc1ccc(C(C)=O)c(O)c1 | 1 ± 0.037 | 1.04 ± 0.09 | 1.05 ± 0.014 | 1.06 ± 0.071 | 1.03 ± 0.068
Clc1ccc(C(Cn2ccnc2)OCc2ccsc2Cl)c(Cl)c1 (stereo not given) | 0.966 ± 0.077 | 0.98 ± 0.085 | 1.005 ± 0.0071 | 0.923 ± 0.14 | 0.894 ± 0.023
CC(N)C(=O)OC(C)(C)Cc1ccc(Cl)cc1 (stereo not given) | 1.11 ± 0.042 | 1.15 ± 0.064 | 1.02 ± 0.036 | 0.945 ± 0.013 | 0.879 ± 0.1
Oc1cc2c(cc1O)C(c1ccccc1)CNCC2 (stereo not given) | 0.981 ± 0.019 | 0.944 ± 0.05 | 0.934 ± 0.025 | 1.08 ± 0.05 | 1.05 ± 0.064
CC(=O)O[C@H]1C[C@@H](OC(C)=O)C(C)(C)[C@@H]2C[C@@H](OC(C)=O)[C@@]3(C)C4=CC(=O)O[C@@H](c5ccoc5)[C@]4(C)CC[C@@H]3[C@@]12C | 1.01 ± 0.018 | 1.15 ± 0.092 | 1.05 ± 0.057 | 0.976 ± 0.011 | 0.997 ± 0.033
CC[C@@H]1C(=O)OC[C@@H]1Cc1cncn1C | 1.015 ± 0.0071 | 0.953 ± 0.067 | 0.992 ± 0.012 | 1.18 ± 0.05 | 1.16 ± 0.16
CCc1cccc2c3c([nH]c12)C(CC)(CC(=O)O)OCC3 (stereo not given) | 0.949 ± 0.073 | 0.957 ± 0.089 | 0.921 ± 0.025 | 1.04 ± 0.021 | 1.08 ± 0.035
C[C@H]1COc2c(N3CCN(C)CC3)c(F)cc3c(=O)c(C(=O)O)cn1c23 | 0.891 ± 0.025 | 0.966 ± 0.04 | 0.984 ± 0.023 | 0.996 ± 0.049 | 1.04 ± 0.093
C[C@H]1O[C@H](O[C@H]2[C@H](O)[C@@H](O)[C@@H](O[C@H]3[C@H](O)[C@@H](O)C(O)O[C@@H]3CO)O[C@@H]2CO)[C@H](O)[C@@H](O)[C@@H]1N[C@H]1C=C(CO)[C@@H](O)[C@H](O)[C@H]1O (stereo not given in full) | 1.01 ± 0.034 | 0.96 ± 0.057 | 0.988 ± 0.012 | 1.06 | 1.02 ± 0.014
COCCc1ccc(OCC(O)CNC(C)C)cc1 (stereo not given) | 1.14 ± 0.057 | 0.959 ± 0.025 | 1.01 ± 0.018 | 1.14 ± 0.042 | 1.055 ± 0.0071
COc1ccc2c(=O)c(CC(=O)O)coc2c1 | 0.968 ± 0.059 | 0.984 ± 0.08 | 0.968 ± 0.012 | 1 ± 0.021 | 0.985 ± 0.092
O=C(O)c1cc(O)c2c(c1)C(=O)c1cc(O)cc(O)c1C2=O | 0.873 ± 0.11 | 0.866 ± 0.057 | 0.991 ± 0.013 | 0.926 ± 0.22 | 1.12 ± 0.11
O=C(O[C@@H]1Cc2c(O)cc(O)cc2O[C@@H]1c1cc(O)c(=O)c2c(O)c(O)cc([C@H]3Oc4cc(O)cc(O)c4C[C@H]3OC(=O)c3cc(O)c(O)c(O)c3)c2c1)c1cc(O)c(O)c(O)c1 | 0.996 ± 0.035 | 0.9235 ± 0.0064 | 1.045 ± 0.0071 | 0.903 ± 0.041 | 1.04
COc1cccc2c1C(=O)c1c(O)c3c(c(O)c1C2=O)C[C@@](O)(C(C)=O)C[C@@H]3O[C@H]1C[C@H](NC=O)[C@H](O)[C@H](C)O1 [Baumycin C1] | 0.9535 ± 0.0021 | 0.838 ± 0.081 | 0.9955 ± 0.0035 | 0.955 ± 0.042 | 1.05 ± 0.057
NCCS(=O)(=O)O | 1.04 ± 0.021 | 1.01 ± 0.061 | 0.978 ± 0.02 | 0.9735 ± 0.00071 | 1 ± 0.037
COC(=O)CCCOc1ccc(Cl)cc1Cl | 0.984 ± 0.093 | 1.02 ± 0.11 | 0.965 ± 0.05 | 1.1 ± 0.099 | 0.9 ± 0.23
C#C[C@]1(O)CC[C@H]2[C@@H]3CCc4cc(OC)ccc4[C@H]3CC[C@@]21C | 0.952 ± 0.011 | 1.02 ± 0.021 | 0.986 ± 0.0085 | 0.981 ± 0.15 | 0.944 ± 0.059
CC1(C)S[C@@H]2[C@H](NC(=O)Cc3ccccc3)C(=O)N2[C@H]1C(=O)O | 0.914 ± 0.0057 | 0.968 ± 0.025 | 1.02 ± 0.067 | 1.16 ± 0.11 | 0.949 ± 0.14
CC=CC(=O)N(CC)c1ccccc1C | 0.931 ± 0.093 | 1.05 ± 0.028 | 1.01 ± 0.021 | 0.953 ± 0.081 | 0.8525 ± 0.0078
CC(=O)CCCCn1c(=O)c2c(ncn2C)n(C)c1=O | 0.93 ± 0.015 | 0.911 ± 0.054 | 0.94 ± 0.051 | 1.15 ± 0.085 | 1.03 ± 0.014
CC1=CC(=O)c2ccccc2C1=O | 1.04 ± 0.05 | 0.955 ± 0.064 | 1.025 ± 0.0071 | 1.02 ± 0.044 | 0.914 ± 0.013
O=c1oc2c(O)c(O)cc3c(=O)oc4c(O)c(O)cc1c4c23 | 1.03 ± 0.028 | 1.125 ± 0.0071 | 1.11 ± 0.028 | 0.971 ± 0.055 | 1.045 ± 0.0071
C/N=C(/NC#N)NCCSCc1csc(NC(=N)N)n1 | 1 ± 0.068 | 0.975 ± 0.078 | 1.01 ± 0.014 | 1.12 ± 0.021 | 1.11 ± 0.064
O=C(O)c1cn(-c2ccc(F)cc2)c2cc(N3CCNCC3)c(F)cc2c1=O | 0.906 ± 0.012 | 0.949 ± 0.029 | 0.998 ± 0.046 | 1.08 ± 0.11 | 1.06 ± 0.1
COc1cc(OC)c2ccc(=O)oc2c1 | 1.08 ± 0.057 | 0.999 ± 0.2 | 1.07 | 1.02 ± 0.084 | 1.01 ± 0.071
